Data taken from PubChem BioAssay (NCI).
About 83,000 compounds went through this panel and 20% of them were active in at least one assay; those are over-represented in the sample as a whole.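 Note: values are percent growth. 100 is the growth of untreated cells, values between 100 and 0 indicate rising inhibition; between -100 and 0 indicates cell death.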 The source made the active and inactive calls. Rule for the calls: active = growth percent below 10; inactive = the rest.

How the values were obtained:
Assay in all cases: NCI-60 one-dose screen, 48 h (100 = growth as untreated, 0 = no growth, -100 = all killed)
Settings in all cases: 10 µM
SK-MEL-2 melanoma = system: SK-MEL-2 melanoma
EKVX NSCLC = system: EKVX NSCLC
SN12C renal = system: SN12C renal
UO-31 renal = system: UO-31 renal
TK-10 renal = system: TK-10 renal
ACHN renal = system: ACHN renal
CAKI-1 renal = system: CAKI-1 renal
A498 renal = system: A498 renal
CCRF-CEM leukemia = system: CCRF-CEM leukemia
MOLT-4 leukemia = system: MOLT-4 leukemia
SR leukemia = system: SR leukemia
RPMI-8226 leukemia = system: RPMI-8226 leukemia
OVCAR-8 ovarian = system: OVCAR-8 ovarian
OVCAR-5 ovarian = system: OVCAR-5 ovarian
OVCAR-4 ovarian = system: OVCAR-4 ovarian
SK-OV-3 ovarian = system: SK-OV-3 ovarian
IGROV1 ovarian = system: IGROV1 ovarian
OVCAR-3 ovarian = system: OVCAR-3 ovarian
HS 578T breast = system: HS 578T breast
NCI/ADR-RES ovarian = system: NCI/ADR-RES ovarian

Measured: growth

COC1=C[C@@]23CCC(=O)N2CCc2cc4c(cc2[C@H]3[C@H]1OC(=O)C(C)(C)O)OCO4
inactive: SK-MEL-2 melanoma 104% | EKVX NSCLC 97.2% | SN12C renal 96.5% | UO-31 renal 87.5% | TK-10 renal 97.7% | ACHN renal 103% | CAKI-1 renal 95.6% | A498 renal 108% | CCRF-CEM leukemia 99.3% | MOLT-4 leukemia 86.7% | SR leukemia 96.1% | RPMI-8226 leukemia 92.3% | OVCAR-8 ovarian 109% | OVCAR-5 ovarian 101% | OVCAR-4 ovarian 98.6% | SK-OV-3 ovarian 120% | IGROV1 ovarian 103% | OVCAR-3 ovarian 106% | HS 578T breast 98.1% | NCI/ADR-RES ovarian 97.4%

CCCn1c(O)c(N=Nc2nc(-c3cc4ccccc4oc3=O)cs2)c2cc(Br)ccc21
inactive: SK-MEL-2 melanoma 102% | EKVX NSCLC 92.8% | SN12C renal 95.2% | UO-31 renal 85.1% | TK-10 renal 125% | ACHN renal 91.1% | CAKI-1 renal 96.4% | A498 renal 130% | CCRF-CEM leukemia 98.9% | MOLT-4 leukemia 107% | SR leukemia 101% | RPMI-8226 leukemia 97.9% | OVCAR-8 ovarian 105% | OVCAR-5 ovarian 98.3% | OVCAR-4 ovarian 98.9% | SK-OV-3 ovarian 110% | IGROV1 ovarian 106% | OVCAR-3 ovarian 100% | HS 578T breast 83.4% | NCI/ADR-RES ovarian 95.4%

CC[C@]12C=CCN3CC[C@@]4(c5cc(C#CCNc6ccc(C)c(Nc7nccc(-c8cccnc8)n7)c6)c(OC)cc5N(C)[C@H]4[C@@](O)(C(=O)OC)[C@@H]1OC(C)=O)C32 (stereo not given in full)
inactive: SK-MEL-2 melanoma 61.7% | EKVX NSCLC 55.9% | SN12C renal 45.3% | UO-31 renal 46.9% | TK-10 renal 88% | ACHN renal 51.4% | CAKI-1 renal 40.4% | A498 renal 68.1% | CCRF-CEM leukemia 18.8% | MOLT-4 leukemia 37.9% | SR leukemia 21.3% | RPMI-8226 leukemia 38.5% | OVCAR-8 ovarian 48.6% | OVCAR-5 ovarian 81.9% | OVCAR-4 ovarian 41.4% | SK-OV-3 ovarian 110% | IGROV1 ovarian 60.7% | OVCAR-3 ovarian 48.1% | HS 578T breast 55.7% | NCI/ADR-RES ovarian 54.4%

Cc1ccc(F)cc1N/C=c1\s/c(=C(\C#N)C(=O)Nc2ccccc2)n(-c2ccccc2)c1=O
active: ACHN renal -20.1% | A498 renal -16.7% | OVCAR-4 ovarian -26.9%
inactive: SK-MEL-2 melanoma 94.7% | EKVX NSCLC 86.7% | SN12C renal 46.9% | UO-31 renal 45.5% | TK-10 renal 84.4% | CAKI-1 renal 19.8% | CCRF-CEM leukemia 84.7% | MOLT-4 leukemia 90.3% | SR leukemia 75.4% | RPMI-8226 leukemia 84.9% | OVCAR-8 ovarian 53.9% | OVCAR-5 ovarian 72.5% | SK-OV-3 ovarian 78.1% | IGROV1 ovarian 61.5% | OVCAR-3 ovarian 99% | HS 578T breast 37% | NCI/ADR-RES ovarian 42.6%

C=C1CCC2C3(C)COC(c4ccccc4F)OC3CCC2(C)C1C/C=C1/C(=O)OCC1O (stereo not given)
inactive: A498 renal 101% | CCRF-CEM leukemia 15.1% | SR leukemia 11.6% | RPMI-8226 leukemia 13.4% | OVCAR-4 ovarian 22.2% | SK-OV-3 ovarian 26.3%
active: SK-MEL-2 melanoma -59.2% | EKVX NSCLC -51.6% | SN12C renal -40.9% | UO-31 renal -96.5% | TK-10 renal -67.1% | ACHN renal -99.4% | CAKI-1 renal -40.7% | MOLT-4 leukemia 9.47% | OVCAR-8 ovarian -54.3% | OVCAR-5 ovarian -42.8% | IGROV1 ovarian -45.8% | OVCAR-3 ovarian -79.1% | HS 578T breast -0.635% | NCI/ADR-RES ovarian -23%

Cc1cc(=O)oc2cc(OCCCCOc3ccc(/C=C/C(=O)Nc4cccc(Cl)c4)cc3)ccc12
active: OVCAR-4 ovarian -30.5%
inactive: SK-MEL-2 melanoma 86.9% | EKVX NSCLC 71.3% | SN12C renal 73.8% | UO-31 renal 84.9% | TK-10 renal 66.2% | ACHN renal 81.4% | CAKI-1 renal 73.2% | A498 renal 80.7% | CCRF-CEM leukemia 83.4% | MOLT-4 leukemia 80.6% | SR leukemia 55.1% | RPMI-8226 leukemia 57.8% | OVCAR-8 ovarian 49.7% | OVCAR-5 ovarian 82.1% | SK-OV-3 ovarian 119% | IGROV1 ovarian 103% | OVCAR-3 ovarian 27.6% | HS 578T breast 29.5% | NCI/ADR-RES ovarian 45.7%

O=[N+]([O-])c1ccc(-c2nc(-c3ccccc3)c(-c3ccccc3)n2-c2ccc(S(=O)(=O)Nc3ncccn3)cc2)cc1
inactive: SK-MEL-2 melanoma 69.4% | EKVX NSCLC 22.8% | SN12C renal 38.9% | UO-31 renal 22.1% | TK-10 renal 66% | ACHN renal 50.1% | CAKI-1 renal 29% | A498 renal 79.3% | CCRF-CEM leukemia 20.8% | MOLT-4 leukemia 26.2% | SR leukemia 45% | RPMI-8226 leukemia 33% | OVCAR-8 ovarian 54.5% | OVCAR-5 ovarian 72.8% | OVCAR-4 ovarian 66.7% | SK-OV-3 ovarian 104% | IGROV1 ovarian 74.3% | OVCAR-3 ovarian 51.7% | HS 578T breast 37.3% | NCI/ADR-RES ovarian 42.4%

Nc1nc(Nc2ccc(Cl)cc2)n(Cc2cccc(Br)c2)n1
inactive: SR leukemia 10.4%
active: SK-MEL-2 melanoma -74.7% | EKVX NSCLC -4.06% | SN12C renal -28.5% | UO-31 renal -7.87% | TK-10 renal -3.35% | ACHN renal 1.49% | CAKI-1 renal 3.07% | A498 renal -49% | CCRF-CEM leukemia 4.65% | MOLT-4 leukemia 8.42% | RPMI-8226 leukemia 2.44% | OVCAR-8 ovarian 2.52% | OVCAR-5 ovarian -24.5% | OVCAR-4 ovarian 9.75% | SK-OV-3 ovarian -2.59% | IGROV1 ovarian -5.03% | OVCAR-3 ovarian -35.3% | HS 578T breast -25.9% | NCI/ADR-RES ovarian -25%

COc1ccc2[nH]cc(/C=N/Nc3ccc(Br)cn3)c2c1
active: SR leukemia 3.07% | RPMI-8226 leukemia -11.4% | NCI/ADR-RES ovarian 7.9%
inactive: SK-MEL-2 melanoma 73.5% | EKVX NSCLC 22.9% | SN12C renal 23.7% | UO-31 renal 11% | TK-10 renal 54% | ACHN renal 26.7% | CAKI-1 renal 30.9% | A498 renal 50.7% | CCRF-CEM leukemia 11.2% | MOLT-4 leukemia 24.6% | OVCAR-8 ovarian 34% | OVCAR-5 ovarian 55.3% | OVCAR-4 ovarian 53.2% | SK-OV-3 ovarian 65.7% | IGROV1 ovarian 10.3% | OVCAR-3 ovarian 31.1% | HS 578T breast 25.8%

Cc1ccc(/C(CSc2nnc(-c3c[nH]c4ccccc34)n2-c2ccccc2)=N/O)cc1
active: SN12C renal -36.7% | UO-31 renal 6.45% | TK-10 renal -65.1% | ACHN renal -61.7% | CAKI-1 renal -27.4% | CCRF-CEM leukemia -35% | MOLT-4 leukemia -27.8% | SR leukemia 9.79% | RPMI-8226 leukemia -19.1% | OVCAR-8 ovarian -27.8% | OVCAR-5 ovarian -48.9% | OVCAR-4 ovarian -87.2% | IGROV1 ovarian -62.4% | HS 578T breast -53.5% | NCI/ADR-RES ovarian -68.4%
inactive: SK-MEL-2 melanoma 62.7% | EKVX NSCLC 28.3% | A498 renal 91.9% | SK-OV-3 ovarian 11.5% | OVCAR-3 ovarian 14.7%

O=C(NO)c1ccc(Cn2ccc3c(NCc4ccccc4)ncnc32)cc1
active: SK-MEL-2 melanoma -2.65% | UO-31 renal 4.26% | TK-10 renal -7.3% | ACHN renal 0.241% | CAKI-1 renal 2.72% | A498 renal -20.1% | CCRF-CEM leukemia 8.45% | MOLT-4 leukemia 3.81% | OVCAR-8 ovarian -37.8% | OVCAR-5 ovarian -8.63% | SK-OV-3 ovarian -30.5% | IGROV1 ovarian -40.1% | OVCAR-3 ovarian 8.99% | HS 578T breast -0.0703% | NCI/ADR-RES ovarian -32.1%
inactive: EKVX NSCLC 21.4% | SN12C renal 13.9% | SR leukemia 12.7% | RPMI-8226 leukemia 17.2% | OVCAR-4 ovarian 36%

CC1CC(c2ccc(N(C)C)cc2)=NN1c1nc(O)c(C2=c3cc(Br)ccc3=NC2=O)s1 (stereo not given)
inactive: SK-MEL-2 melanoma 98.9% | EKVX NSCLC 61.9% | SN12C renal 106% | UO-31 renal 78.3% | TK-10 renal 94.4% | ACHN renal 92.2% | CAKI-1 renal 101% | A498 renal 103% | CCRF-CEM leukemia 29.8% | MOLT-4 leukemia 70.5% | SR leukemia 67.6% | RPMI-8226 leukemia 28.1% | OVCAR-8 ovarian 83% | OVCAR-5 ovarian 123% | OVCAR-4 ovarian 94.5% | SK-OV-3 ovarian 91.3% | IGROV1 ovarian 110% | OVCAR-3 ovarian 73.6% | HS 578T breast 70%
active: NCI/ADR-RES ovarian 7.99%

Brc1ccc(N/N=C/c2c[nH]c3ccccc23)nc1
inactive: SK-MEL-2 melanoma 83.6% | EKVX NSCLC 24.4% | SN12C renal 15.3% | TK-10 renal 70% | ACHN renal 27.5% | CAKI-1 renal 25.9% | A498 renal 43% | MOLT-4 leukemia 18% | OVCAR-8 ovarian 44.3% | OVCAR-5 ovarian 45.4% | OVCAR-4 ovarian 41.5% | SK-OV-3 ovarian 71% | OVCAR-3 ovarian 19.5% | HS 578T breast 51.7%
active: UO-31 renal 2.76% | CCRF-CEM leukemia 6.57% | SR leukemia 2.45% | RPMI-8226 leukemia 2.19% | IGROV1 ovarian 1.99% | NCI/ADR-RES ovarian 5.81%

C=C1CCC2C3(C)COC(c4cc(F)cc(F)c4)OC3CCC2(C)C1C/C=C1/C(=O)OCC1O (stereo not given)
inactive: A498 renal 106% | CCRF-CEM leukemia 15.1% | RPMI-8226 leukemia 14.1% | SK-OV-3 ovarian 25%
active: SK-MEL-2 melanoma -60.8% | EKVX NSCLC -42.8% | SN12C renal -31.6% | UO-31 renal -97.1% | TK-10 renal -86.3% | ACHN renal -99.6% | CAKI-1 renal -73.2% | MOLT-4 leukemia 8.72% | SR leukemia 7.75% | OVCAR-8 ovarian -83.1% | OVCAR-5 ovarian -21.3% | OVCAR-4 ovarian -11% | IGROV1 ovarian -49.8% | OVCAR-3 ovarian -76.9% | HS 578T breast -24.1% | NCI/ADR-RES ovarian -11.1%
